In PubChem BioAssay (NCI):
About 83,000 compounds went through this panel and 20% of them were active in at least one assay; those are over-represented in the sample as a whole.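 Compound tested at a single concentration for 48 hours in 96-well plates; a percent growth value below 10 was scored as active.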 A number with no mark means an inactive call. Calls of active or inactive are those of the source.

system: HCT-116 colon; test: NCI-60 one-dose screen, 48 h (100 = growth as untreated, 0 = no growth, -100 = all killed); conditions: 10 µM unless noted

**Q.** How did the growth turn out when `CCOC(=O)C1CCN(S(=O)(=O)/N=C2/NC(=O)NC2=C(Cl)Cl)CC1` was run?
**A.** 9.4% (active)

**Q.** How did the growth turn out when `COc1ccc(-c2cc(-c3nnc(SCC(=O)Nc4ccc(/C(C)=N\O)cc4)o3)c3ccccc3n2)cc1` was run?
**A.** 107%

**Q.** With `COc1ccc(-c2cs/c(=N\N=C\c3ccc(O)cc3O)n2/N=C/c2ccc(O)cc2O)cc1` as the compound, how does the growth read?
**A.** -52.8% (active)

**Q.** How did the growth turn out when `CCC1=C[C@H]2CN(CCc3c([nH]c4ccccc34)[C@@](C(=O)OC)(c3cc4c(cc3OC)N(C)[C@H]3[C@@](O)(C(=O)OC)[C@H](OC(C)=O)[C@]5(CC)[C@@H]6C[C@@H]6CN6CC[C@]43[C@@H]65)C2)C1` was run?
**A.** 4.74% (active)

**Q.** For `COCCOCCOCc1n(Cc2ccc3ccccc3n2)c2ccccc2[n+]1Cc1ccc2ccccc2n1`, which growth is on record?
**A.** 18.9%

**Q.** Which growth does the source give for `CCOC(=O)NCCc1nc2c([nH]1)c(=O)n(C)c(=O)n2C` here?
**A.** 92.7%

**Q.** Which growth does the source give for `COc1ccc(-c2cn(-c3ccc(Cl)cc3)c(=S)[nH]2)cc1OC` here?
**A.** 32.2%

**Q.** How did the growth turn out when `O=C(Nc1nccs1)c1noc2ccccc12` was run?
**A.** 93.8%

**Q.** How did the growth turn out when `CCOC(=O)c1c(C)nc2c(c1N)/C(=C/c1ccccn1)C(=O)N2Cc1ccccc1` was run?
**A.** -21.8% (active)

**Q.** For `COc1ccc(Cl)c([N+](=O)[O-])c1`, which growth is on record?
**A.** 108%

**Q.** With `Cn1c2ccccc2c2c(OC(=O)c3ccccc3)c3c(nc21)-c1ccccc1C3` as the compound, how does the growth read?
**A.** 95.9%

**Q.** Which growth does the source give for `O=[N+]([O-])c1ccc(Oc2ccc(-c3ccccc3)cc2)cc1` here?
**A.** 73.4%

**Q.** Which growth does the source give for `CNC(=O)c1cc(Oc2ccc3c(c2)sc2nc(-c4ccc(NC(C)=O)cc4)cn23)ccn1` here?
**A.** 48.9%

**Q.** With `COc1ccc2nc(-c3ccc(Cl)cc3)cc(-c3nnc(SCC(=O)Nc4ccc(/C(C)=N\O)cc4)o3)c2c1` as the compound, how does the growth read?
**A.** 2.59% (active)

**Q.** Which growth does the source give for `C#Cc1ccccc1NC(=O)c1sc2nc3c(cc2c1N)CCCCCC3` here?
**A.** 75.5%

**Q.** Which growth does the source give for `CN(C)CCCn1c2c(c3cc(-c4cccc(S(N)(=O)=O)c4)ccc3c1=O)C(=O)c1ccccc1-2` here?
**A.** -82.6% (active)

**Q.** For `Clc1ccc2c(NCCCNC3CCCCC3)ccnc2c1`, which growth is on record?
**A.** 64.5%

**Q.** `O=C(Nc1nc(-c2ccccc2Cl)cs1)c1cc(-c2ccc(Br)cc2)nc2ccccc12` was tested. Which growth did it give?
**A.** 43.6%

**Q.** With `CC[C@H](Nc1ncnc2nc[nH]c12)c1nc2cccc(CC(=O)c3ccc(C(=O)NO)cc3)c2c(=O)n1-c1ccccc1` as the compound, how does the growth read?
**A.** 90.5%

**Q.** How did the growth turn out when `CCSc1ccc(C2C(Br)C(=O)N2c2cc(OC)c(OC)c(OC)c2)cc1` (stereo not drawn) was run?
**A.** 4.7% (active)

**Q.** Which growth does the source give for `C=CCn1c(SCC(=O)Nc2ccc(C(=O)/C=C/c3cc(OC)c(OC)c(OC)c3)cc2)nnc1-c1ccc(Cl)cc1` here?
**A.** -62.2% (active)

**Q.** How did the growth turn out when `COC(=O)c1oc2c(C(=O)/C=C/c3ccc(OC)cc3)c(OCCCN3CCCCC3)ccc2c1C` was run?
**A.** 1.36% (active)

**Q.** Which growth does the source give for `C#C[C@@]1(O)[C@@H](CO)O[C@@H](n2cc(Cl)c3c(N)ccnc32)[C@@H]1O` here?
**A.** 4.67% (active)

**Q.** Which growth does the source give for `CN1CC=C(c2cc(NC(=O)Nc3ccc(Oc4ccnc(NC(=O)C5CC5)c4)c(F)c3)cc(C(F)(F)F)c2)CC1` here?
**A.** -10.7% (active)

**Q.** How did the growth turn out when `C=C(C)[C@@H]1CCC=C2CC[C@]3(C)[C@H](CC[C@@H]4[C@@]5(C)CCCNC(C)(C)[C@@H]5CC[C@]43C)[C@H]21` was run?
**A.** -54.8% (active)

**Q.** Which growth does the source give for `COc1ccc(C(=O)c2cc(OC)c(C)c(OC)c2)cc1OC(=O)CCl` here?
**A.** 10.2%

**Q.** `COc1ccc(-c2[nH]c3ccccc3c2C=C(C#N)C#N)cc1` was tested. Which growth did it give?
**A.** 4.01% (active)

**Q.** `CC(=O)c1cnc(-c2ccccc2)nc1CBr` was tested. Which growth did it give?
**A.** 28.4%

**Q.** With `COc1ccc(-c2[nH]c3ccc(OC)cc3c2C=C(C#N)C#N)cc1` as the compound, how does the growth read?
**A.** 19%

**Q.** With `NC(N)=NC(N)=Nc1cc2ccccc2c2ccccc12` as the compound, how does the growth read?
**A.** -44.5% (active)

**Q.** `CCCCCOC(=O)c1ccccc1O` was tested. Which growth did it give?
**A.** 98.9%

**Q.** `COc1cc(C(=O)Nc2cc(OC)c3ccn(C)c3c2)cc2c1C[C@]1(C)CC[C@@H](O)C(C)(C)[C@H]1O2` was tested. Which growth did it give?
**A.** 12.6%

**Q.** `CC(=O)c1ccc(NC(=O)CSc2nnc(-c3cc(-c4ccc(Cl)cc4)nc4ccccc34)o2)cc1` was tested. Which growth did it give?
**A.** 20.8%

**Q.** With `CC(=O)c1cc2c(N)c(C(=O)Nc3ccccn3)sc2nc1C` as the compound, how does the growth read?
**A.** 93.3%

**Q.** With `FC(F)(F)c1ccc2c(Nc3cccc(C4CC(c5ccccc5)=NN4c4ccc(Cl)cc4)c3)ccnc2c1` (stereo not drawn) as the compound, how does the growth read?
**A.** -3.98% (active)

**Q.** With `O=C1c2ccccc2C(=O)c2c1oc1c2c(=O)[nH]c2ccc(Cl)cc21` as the compound, how does the growth read?
**A.** -12.2% (active)

**Q.** For `CN(C)CCCn1c2c(c3cc(-c4ccco4)ccc3c1=O)C(=O)c1ccccc1-2`, which growth is on record?
**A.** 26.6%

**Q.** For `Nc1c(C(=O)Nc2ccccc2)sc2nc3c(cc12)CN(C(=O)OCc1ccccc1)CC3`, which growth is on record?
**A.** 28.7%
